About 83,000 compounds went through this panel and 20% of them were active in at least one assay; those are over-represented in the sample as a whole.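 Testing used 96-well plates and a 48-hour single-concentration exposure. Example: -40 means 40% of the starting cells died.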 A number with no mark means an inactive call. Activity calls are given as the source filed them.
Test system: EKVX NSCLC
Experiment: NCI-60 one-dose screen, 48 h (100 = growth as untreated, 0 = no growth, -100 = all killed)
Conditions: 10 µM unless noted
Description: Growth inhibition of the EKVX human Non-Small Cell Lung tumor cell line is measured as a screen for anti-cancer activity. Cells are grown in 96 well plates and exposed to the test compound for 48 hours. Compounds are tested at a single concentration, which is 10^-5 M for most compounds. The reported endpoint is percent growth (GI% or GIPRCNT), where numbers from 0 - 100% represent growth inhibition, and numbers from -100% - 0 represent cell death. For example, a value of 40 represents 60% growth inhibition. A value of 0 means no net growth occurred over the course of the experiment. A value of -40 indicates 40% of cells at the beginning of the experiment died by the end of the experiment. A value of -100 means all cells are dead at the end of the experiment.
NCI-60 Human Tumor Cell Lines Screen was performed using the standard one-dose NCI protocol, which is described in more detail at https://dtp.cancer.gov/discovery_development/nci-60/default.htm.
Compounds with GIPRCNT values below 10 were considered active. Activity score was based on GIPRCNT using the following formula: […]
Score is 0 for GIPRCNT values of 100 or above, 50 for GIPRCNT values of 0, and 100 for GIPRCNT values of -100.

Row | Structure (SMILES) | growth
1 | COc1ccc(NC(=O)CSc2nc(C)c(C(C)=O)n2-c2ccc([N+](=O)[O-])cc2)cc1 | 88.1%
2 | COc1ccc2[nH]c(O)c(/C=c3/cc4c(c(-c5cc(OC)c(OC)c(OC)c5)n3)=Nc3ccccc3-4)c2c1 | 81.3%
3 | COc1ccc(/C=C/c2c(C(=O)/C=C/c3ccc(F)cc3)c(C)nc3ccccc23)cc1 | 63.1%
4 | O=C(NCCCNc1cc(-c2cn(-c3ccccc3)nc2-c2cccc(O)c2)ccn1)c1ccc(F)cc1 | 48.2%
5 | COc1cc(-c2nc(N3CCN(C)CC3)c3ccccc3n2)cc(OC)c1OC | 67.2%
6 | C=CCOC1=CC(=O)c2ccccc2C1=O | 116%
7 | CC(C)CCC[C@@H](C)[C@H]1CC[C@H]2[C@@H](Nc3ccc(O)cc3)CCC[C@]12C | 109%
8 | Cc1ccc2nc(NC(=O)CSc3nc(Nc4ccc([N+](=O)[O-])cc4)c(C#N)c(-c4ccccc4)n3)sc2c1 | 91.1%
9 | NC[C@H](O)c1ccc(O)c(O)c1 | 113%
10 | Oc1c(CN2CCCC2)cc(COCc2ccc(Br)cc2)c2cccnc12 | 27.5%
11 | CCN(CC)CCN1CC(O)=C(c2nc(-c3ccc(Cl)cc3)cs2)C1=N | 82.8%
12 | Cc1ccc2nc(C)c(-c3nnc(SCc4ccc(C#N)cc4)o3)n2c1 | 83.8%
13 | COc1ccc(NC(=O)CSc2nc(C)c(C(C)=O)n2-c2ccc(Cl)cc2)cc1 | 95.5%
14 | Cc1ccc(C(=O)C2=C(O)C(=O)N(Cc3cccnc3)C2c2ccccc2F)o1 (stereo not given) | 97.7%
15 | Cc1ccc(Cl)cc1NC(=O)c1cc2ccccc2cc1O | 4.4% (active)
16 | COC(=O)[C@]12CC[C@@H](C)[C@H](C)[C@@H]1C1=CC[C@@H]3[C@@]4(C)C(C=O)=C[C@@](C)(COC(=O)c5ccco5)[C@@H]4C(=O)C[C@@]3(C)[C@]1(C)CC2 | 38.3%
17 | Cc1nn(-c2ccccc2)c(Oc2ccc(Cl)cc2)c1/C=N\N=c1/sc2ccccc2n1C | 85.5%
18 | COc1cc(C2CC(=O)Nc3c2c(C)nn3-c2nc3ccccc3[nH]2)c(OC)c(OC)c1OC (stereo not given) | 86.4%
19 | CN1C(=O)N(C)C2C1NN=c1s/c(=C\c3ccccc3)c(=O)n12 (stereo not given) | 78.5%
20 | N/C(=N\c1nc2ccccc2s1)NC(=O)Nc1cccc(Cl)c1 | 49.7%

Row | Structure (SMILES) | growth
21 | CCCCCCCCCCN(CCCCCCCCCC)CC(=O)c1ccc2cc(Br)c3ccccc3c2c1 | 83.5%
22 | Clc1ccc(-c2c3ccc(=[N+]4CCCCC4)cc-3oc3cc(N4CCCCC4)ccc23)cc1 | -66.7% (active)
23 | COC(=O)[C@H](CSC)N(C)C(=O)[C@@H]1CSSC[C@@H](NC(=O)c2nc3ccccc3cc2O)C(=O)NCC(=O)N1C | 82.8%
24 | C=CCSc1nc2ccccc2cc1/C=N/O | 76.6%
25 | c1c[nH]c(CNC2CCCCC2)c1 | 108%
26 | COc1ccc(N=C(c2ccccc2)C2C(=O)c3ccccc3C2=O)cc1 | 104%
27 | COc1cc(/C=N/NC(=O)Cn2c(C(C)C)nc3ccccc32)ccc1O | 103%
28 | NNC(=O)c1nc(N)n(-c2ccc(S(N)(=O)=O)cc2)n1 | 98.2%
29 | Cc1ccc(NCCN(C)C)c2c(=O)c3ccccc3sc12 | 49.4%
30 | COc1cc(/C=C/C(=O)c2ccc(Nc3nc(Nc4ccc(F)cc4)nc(Nc4ccc(Cl)cc4)n3)cc2)cc(OC)c1OC | 74.1%
31 | CCCc1cc2c(=O)c(C(=O)OC)c[nH]c2cc1N(CC)CC | 106%
32 | COc1ccc(-c2c(N)n[nH]c2-c2ccc(Cl)cc2O)cc1OC | 109%
33 | O=C(CC(SCc1ccccc1)c1ccccc1)c1ccccc1 (stereo not given) | 82.4%
34 | Nc1nc(N)c2c(n1)NC(c1ccccc1)C1CCc3ccccc3C1=N2 (stereo not given) | 39.2%
35 | CCCCc1ccc(Nc2ccc(Nc3ccc(CCCC)cc3S(=O)(=O)O)c3c2C(=O)c2ccccc2C3=O)c(S(=O)(=O)O)c1 | 83.3%
36 | c1ccc2cc3nc4cc5ccccc5cc4nc3cc2c1 | 100%
37 | CN(C)CCCn1c(=O)c2ccccc2c2ccccc21 | 107%
38 | O=C(Nc1ccccc1)Nc1cccc(Oc2nnc(Cl)c3ccccc23)c1 | 30%
39 | N[C@@H](CCCCNCC(=O)O)C(=O)O | 96.9%
40 | NC(N)=NN=C(c1ccccc1)c1ccccc1 | 65.3%

Reference: PubChem BioAssay (NCI)
